From PubChem BioAssay
Hits are enriched below; roughly 4.1% of the tested compounds scored in any of these assays.
hgDAF-12 ag = H. glycines DAF-12 receptor agonists, primary screen, cell-based, luminescence, HEK293, GAL4 fusion, UAS-luciferase | AID 687014, 2013 | activation, % at 6.8 µM | HEK293 GAL4-hgDAF12 UAS-luciferase reporter, agonist luminescence; normalized to butyrate control | 1.8% of 370,000 active | Nuclear hormone receptor DAF-12 (Heterodera glycines), GAL4 fusion;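 active = activation above a cutoff set at the mean of all screened compounds plus 3 SD, cut at about 10% in these data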
DAX1 inh-1 = DAX1 (NR0B1) inhibitors, primary screen, cell-based, HEK293, Gal4-DAX1, luciferase luminescence; Nuclear receptor subfamily 0 group B member 1 (Homo sapiens), P51843; HEK293 Gal4-DAX1 luciferase reporter; inhibition, % at 6.75 µM; 0.99% of 340,000 active;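 active = inhibition above the mean over all tested compounds plus 3 SD, cut at about 4.2% in these data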;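 also: inhibition shows as a rise in luminescence from relieved DAX1 repression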
Target sequence (P51843 207-470 limits assumed): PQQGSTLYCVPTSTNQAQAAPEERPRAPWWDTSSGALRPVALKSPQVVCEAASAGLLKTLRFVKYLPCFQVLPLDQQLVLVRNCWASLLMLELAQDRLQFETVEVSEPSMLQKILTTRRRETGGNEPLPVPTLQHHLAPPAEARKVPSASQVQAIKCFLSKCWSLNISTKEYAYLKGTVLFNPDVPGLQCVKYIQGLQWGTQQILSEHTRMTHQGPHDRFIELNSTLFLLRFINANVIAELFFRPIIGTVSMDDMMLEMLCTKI
hcDAF-12 act = H. contortus DAF-12 nuclear receptor activators, primary screen, cell-based, luminescence, HEK293, lit1-tk-luc reporter. activation, % at 6.8 µM. 1.4% of 370,000 active. HEK293 hcDAF-12 lit1-tk-luc reporter; 0% DMSO, 100% Δ7-dafachronic acid;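 active = activation above the mean of all tested compounds plus 3 SD, cut at about 5.5% in these data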
DAX1 inh-2 = DAX1 (NR0B1) inhibitors on StAR promoter, primary screen, cell-based, luminescence, SF-1 (NR5A1), full-length DAX-1; HEK293T StAR-luciferase reporter, SF-1/DAX-1 repression relief; inhibition, % at 6.8 µM; 1.1% of 370,000 active;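 active = inhibition above the mean over all tested compounds plus 3 SD, cut at about 3.6% in these data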;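 also: higher inhibition means more luminescence from relief of DAX-1 repression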
ssDAF-12 act = S. stercoralis DAF-12 nuclear receptor activators, primary screen, cell-based, luminescence, HEK293, GRIP1 co-expression, lit1-tk-luc; Nuclear hormone receptor DAF-12 (Strongyloides stercoralis); HEK293 ssDAF-12/GRIP1 lit1-tk-luc reporter; % of 3 µM dafachronic acid response; activation, % at 6.8 µM; 1% of 370,000 active; AID 652126, 2013;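 active = activation above the mean over all tested compounds plus 3 SD, cut at about 0.9% in these data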
LXRb hcDAF ctr = LXR agonists, Gal4 luciferase reporter, confirmation, counter-screen for hcDAF-12 agonist project, cell-based, luminescence, HEK293, H. contortus campaign. 3,400 tested, under 10 active. shares compounds with hcDAF-12 act. AID 743027, 2013. HEK293 Gal4-LXR tk-luc reporter, 24 h; normalized: DMSO 0%, positive control 100%. activation, % at 6.8 µM;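 active = mean percent activation of the reporter above a cutoff set as the average over tested compounds plus their standard deviation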
hcDAF12 conf = H. contortus DAF-12 receptor agonists, confirmation, cell-based, luminescence, HEK293, lit1-tk-luc, triplicate; activation, % at 6.8 µM; HEK293 hcDAF-12 lit1-tk-luc reporter; % of Δ7-dafachronic acid response; shares compounds with hcDAF-12 act; 61% of 3,400 active;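 active = mean activation across triplicate tests above the threshold derived from the earlier primary screen, cut at about 5.5% in these data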
Of the large screens only hits and unclear results are named; the others gave an inactive call (follow-up assays come after a bar, where shown).

O=C(Nc1ncccn1)c1cccc(F)c1	hcDAF-12 act 7.0 | LXRb hcDAF ctr inactive | hcDAF12 conf inactive
O=C(CCc1ccccc1)N[C@H]1C(=O)CCC[C@]12C(=O)N(Cc1ccccc1)c1ccccc12	none (no result: DAX1 inh-1)
N#C/C(=C\c1ccc(N2CCOCC2)o1)C(=O)Nc1ccc(O)cc1	none (no result: DAX1 inh-1)
Cc1ccc(NC(=O)c2nsc(Cl)c2Cl)cc1	hgDAF-12 ag 11, DAX1 inh-1 5.8, hcDAF-12 act 13, ssDAF-12 act 2.1 | LXRb hcDAF ctr inactive | hcDAF12 conf 14
COc1ccc2c(c1)C1=NN(/C(C)=C/C(C)=O)C(c3ccc(F)cc3)C1CC2 (stereo unspecified)	hcDAF-12 act 9.5, ssDAF-12 act 1.3 | LXRb hcDAF ctr inactive | hcDAF12 conf 5.7
O=C(Nc1nnc([C@H]2C[C@H](O)[C@@H](CO)O2)s1)c1cccc(C(F)(F)F)c1	none (no result: DAX1 inh-1)
COc1ccc(NC(=O)COC(=O)Cn2cnc3ccccc3c2=O)c(OC)c1	none
Cc1ccc(C(=O)c2oc3ccccc3c2N)cc1	hgDAF-12 ag 11, hcDAF-12 act 9.5 | LXRb hcDAF ctr inactive | hcDAF12 conf 9.7
CC1CCN(CC(=O)c2cccs2)CC1	none
Cc1cc(C)c2c(N)c(C(=O)Nc3nccs3)sc2n1	hgDAF-12 ag 16, hcDAF-12 act 18, ssDAF-12 act 2.3 | LXRb hcDAF ctr inactive | hcDAF12 conf 24
Cc1ccc(C(=O)NC(=S)c2c(C)cc3ccccn23)cc1	hgDAF-12 ag 11.8, hcDAF-12 act 7.5, ssDAF-12 act 4.1 | LXRb hcDAF ctr inactive | hcDAF12 conf 8.5
Cc1cc(C)n2cc(CSc3nnc(N)s3)nc2n1	none
CCCS(=O)(=O)N1CCN(Cc2c[nH]c3ccccc23)CC1	hcDAF-12 act 7.2, ssDAF-12 act 1.4 | LXRb hcDAF ctr inactive | hcDAF12 conf inactive
COc1ccc2sc3ccccc3c(=O)c2c1	none
O=C1CCC2(CC1)NC(=O)N(c1ccccc1)N2	hcDAF-12 act 6.5, ssDAF-12 act 1.1 | LXRb hcDAF ctr inactive | hcDAF12 conf inactive
Cc1c(/C=N\NC(=O)c2c[nH]c3ccccc23)cnn1C	hcDAF-12 act 9.4, ssDAF-12 act 1.7 | LXRb hcDAF ctr inactive | hcDAF12 conf inactive
N#C/C(=C\c1ccc[nH]1)C(=O)Nc1ccccc1Cl	hcDAF-12 act 11, ssDAF-12 act 1.2 | LXRb hcDAF ctr inactive | hcDAF12 conf 12
CC(C)CNS(=O)(=O)/C=C/c1ccccc1CNC(=O)OC(C)(C)C	none (no result: DAX1 inh-1)
O=C(CN1C(=O)C2C3C=CC(C4CC34)C2C1=O)Nc1cnc2ccccc2c1 (stereo unspecified)	hcDAF-12 act 7.5 | LXRb hcDAF ctr inactive | hcDAF12 conf inactive
CSc1cccc(NC(=O)c2cccc3cccnc23)c1	hgDAF-12 ag 11, hcDAF-12 act 12, ssDAF-12 act 2.3 | LXRb hcDAF ctr inactive | hcDAF12 conf 8.5
O=C(O)c1cc(=O)c2c(Cl)cc(Cl)cc2[nH]1	none
C=CCN1[C@H](CO)[C@H](c2ccc(C#CC3(O)CCCC3)cc2)[C@@H]1C#N	none (no result: DAX1 inh-1)
CC(C)c1[nH]nc2c1C(c1cccc(C(F)(F)F)c1)N(Cc1ccccc1)C2=O (stereo unspecified)	none (no result: DAX1 inh-1)
O=c1[nH]c(-[n+]2ccc3ccccc3c2)c(/C=N/N=C(\[O-])c2ccccc2)s1	hcDAF-12 act 9.0 | LXRb hcDAF ctr inactive | hcDAF12 conf inactive
Cc1ccc(/C(O)=C2\C(=O)C(=O)N(Cc3cccnc3)C2c2ccccc2[N+](=O)[O-])cc1 (stereo unspecified)	hgDAF-12 ag 13, hcDAF-12 act 9.7, ssDAF-12 act 1.7 | LXRb hcDAF ctr inactive | hcDAF12 conf 6.8
C[C@H]1[C@H](c2ccccc2)Oc2cccc(NCCc3ccccc3)c2S(=O)(=O)N1Cc1cccc(F)c1	none (no result: DAX1 inh-1)
O=C(CN1CCc2ccccc2C1)c1cccs1	hcDAF-12 act 6.9 | LXRb hcDAF ctr inactive | hcDAF12 conf inactive
COc1ccc(N2CCN(C(=O)C3CCN(S(=O)(=O)c4ccc5c(c4)CC(C)N5C(=O)C4CC4)CC3)CC2)cc1 (stereo unspecified)	none (no result: DAX1 inh-1)
COc1cccc(NC(=O)Nc2ccncc2)c1	hcDAF-12 act 6.8 | LXRb hcDAF ctr inactive | hcDAF12 conf inactive
O=C(Nc1cccc2cccnc12)c1ccc(Cl)cc1	hcDAF-12 act 6.7, ssDAF-12 act 1.2 | LXRb hcDAF ctr inactive | hcDAF12 conf 7.6
O=C(NCCc1c[nH]c2ccccc12)c1cnc2sccn2c1=O	hcDAF-12 act 8.6, ssDAF-12 act 1.4 | LXRb hcDAF ctr inactive | hcDAF12 conf 8.9
COc1ccc(CC(/C=C/c2ccc(F)cc2)c2ccccc2)cc1 (stereo unspecified)	none (no result: DAX1 inh-1)
C=CCNC(=O)NC[C@@]1(C(=O)OC)CC(=O)N(C)[C@@H]1c1ccccc1	none (no result: DAX1 inh-1)
N#Cc1ccsc1NC(=O)COC(=O)c1cc2ccccc2cc1O	hcDAF-12 act 9.3, ssDAF-12 act 1.1 | LXRb hcDAF ctr inactive | hcDAF12 conf 10.5
CC1=NN(C(N)=S)C(=O)C1N=Nc1ccc(C)cc1C (stereo unspecified)	hgDAF-12 ag 11.3, hcDAF-12 act 11.5, ssDAF-12 act 1.2 (no result: DAX1 inh-1) | LXRb hcDAF ctr inactive | hcDAF12 conf 13.4
Cc1ccc(/C=C/c2nc3ccccc3[nH]2)o1	hcDAF-12 act 8.3 | LXRb hcDAF ctr inactive | hcDAF12 conf 8.4
COC(=O)[C@]12C[C@H](CC(=O)NCc3ccccc3)C(=O)N(Cc3ccc(Cl)cc3Cl)C1=C[C@H](C(C)(C)C)O[C@@H]2C	none (no result: DAX1 inh-1)
COC(=O)c1ccccc1NC(=S)NC(=O)c1ccc(C)cc1	hcDAF-12 act 7.4 | LXRb hcDAF ctr inactive | hcDAF12 conf inactive
CNc1nc(-c2ccc3c(c2)CCN3C(=O)c2ccc(F)cc2)cs1	none
C[C@@H]1CN([C@H](C)CO)C(=O)c2cc(NC(=O)Nc3ccc(F)cc3)ccc2O[C@@H](C)CCCCO[C@@H]1CN(C)C(=O)CCCN(C)C	none (no result: DAX1 inh-1)
COc1ccc(C(=O)Nc2nnc([C@@H]3C[C@H](O)[C@@H](CO)O3)s2)cc1	none (no result: DAX1 inh-1)
Cn1ccsc1=NC(=O)c1ccc(OC(F)(F)F)cc1	hcDAF-12 act 8.2 | LXRb hcDAF ctr inactive | hcDAF12 conf inactive
O=C(NC(=S)Nc1ccccc1O)c1ccccc1Cl	hgDAF-12 ag 12.5, hcDAF-12 act 7.7, ssDAF-12 act 1.5 | LXRb hcDAF ctr inactive | hcDAF12 conf 6.2
